The record followed here is PubChem BioAssay (NCI).

The panel holds about 83,000 compounds, 20% with a hit somewhere; the sample as a whole holds those more often.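 Values shown are percent growth following 48 h exposure of cells in 96-well plates to a single concentration of compound; below 10 was considered active.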 A number with no mark means an inactive call. Activity calls are given as the source filed them.

What all share (assay): NCI-60 one-dose screen, 48 h (100 = growth as untreated, 0 = no growth, -100 = all killed)
Conditions in all cases: 10 µM unless noted

The test system of assay [1] is MOLT-4 leukemia.
The test system of assay [2] is RPMI-8226 leukemia.
The subject of assay [3] is OVCAR-8 ovarian.
In assay [4] the test system is OVCAR-5 ovarian.
Assay [5] has as its system OVCAR-4 ovarian.
Assay [6] has as its system SK-OV-3 ovarian.
The subject of assay [7] is IGROV1 ovarian.
In assay [8] the test system is HS 578T breast.
Assay [9] relates to NCI/ADR-RES ovarian.
Assay [10] has as its system T-47D breast.
Assay [11] concerns BT-549 breast.
The test system of assay [12] is MDA-MB-435 melanoma.
Assay [13] has as its system SW-620 colon.
Assay [14] concerns MCF7 breast.
Assay [15] has as its system HCT-116 colon.
Assay [16] relates to HCC-2998 colon.
Assay [17] has as its system KM12 colon.
Assay [18] deals with SR leukemia.
The test system of assay [19] is OVCAR-3 ovarian.

Turning to `C[C@@]12CC=C3c4nc(Nc5cccc(O)c5)sc4CC[C@]3(C)[C@H]1CC[C@]1(C)C(=O)CC[C@@H]21`, the growth in assay [1] was 5.52% (active); in assay [2] it was -13.6% (active); in assay [3] it was 17.9%; in [4], 110%; in [5] it was 52.1%; in assay [6], 37.3%. Moreover, the growth in [7] is -12.1% (active); in [8] it was 7.41% (active); in assay [9], 78.9%; in assay [10], -8.55% (active); in [11], 17.4%; in assay [12], 42.6%. The growth in assay [13] was -4.13% (active); in assay [14], -25.9% (active); in assay [15], -23.7% (active); in assay [16], 81.5%; in [17], 34.7%.

As for `CC(=O)OCc1cc[c]([Hg][Cl])o1`, the growth was -20.3% (active) in assay [18]; 26.4% in [2]; 36.8% in assay [3]; 43.9% in assay [4]; 62.9% in assay [5]; 71% in assay [6]. Also, the growth in assay [7] is 11.3%; in assay [19], 0.253% (active); in assay [8], 57.5%; in assay [9], 77.1%; in [10], 17.8%; in [11], 14.3%. Further, the growth in assay [12] is 29.4%; in [13] it was 25.4%; in assay [14], 20.2%; in assay [15] it was 35.7%; in [16], 76.4%; in assay [17], 91.8%.

For the compound `c1ccc(Nc2nc(-c3ccccc3)c[se]2)cc1`, the growth in assay [18] was 79.6%; in assay [2] it was 86.6%; in [3], 96.3%; in [4], 96.7%; in assay [5] it was 75.6%; in [6] it was 86.4%. The growth in assay [7] was 68.8%; in assay [19] it was 93.5%; in assay [8] it was 89.6%; in assay [9], 97.3%; in assay [10] it was 6.3% (active); in assay [11] it was 87.4%. Also, the growth in [12] was 104%; in [13], 98.8%; in assay [14], 61%; in [15] it was 86.3%; in assay [16], 86.5%; in assay [17], 71.8%.

As to `COc1ccc(/C=C\c2cc(OC)c(OC)c(OC)c2)cc1NC(=O)/C=C/c1cc(OC)c(OC)c(OC)c1`, the growth in assay [1] was 47.7%; in assay [2], 63.8%; in assay [3], 68.8%; in [4], 77.6%; in assay [5] it was 66.1%; in assay [6], 3.82% (active). For the same compound, the growth in assay [7] is 62.4%; in assay [8], 51.8%; in assay [9], 8.42% (active); in [10], 30%; in [11], 44%; in assay [12], -53.2% (active). Also, the growth in assay [13] is 47.6%; in assay [14] it was 25.2%; in [15] it was 44.6%; in assay [16], 91.2%; in assay [17], 28.6%.

`C=CCn1cc(C=C2C(=O)N(C)C(=O)N(C)C2=O)c2ccccc21`: the growth in assay [1] is 97.6%; in [3], 83.1%; in [4] it was 14.9%; in assay [5] it was 97.6%; in [6], 87.4%; in assay [7], 95.6%. Further, the growth was 96.1% in assay [19]; 76% in assay [8]; 101% in assay [9]; 88.7% in [10]; 98% in assay [11]; 101% in assay [12]. The growth is 97.9% in assay [13]; 88.3% in assay [14]; 100% in [15]; 98.1% in assay [16]; 102% in assay [17].

On to `COC(=O)[C@@]1(C)CC[C@]2(C)CC[C@]3(C)C4=CC(=O)c5c(cc(O)c(O)c5C)[C@]4(C)CC[C@@]3(C)[C@@H]2C1`, for which the growth in assay [18] was 51.2%; in [2] it was 27%; in assay [3], 60.4%; in assay [4], 119%; in assay [5] it was 47.4%; in assay [6], 58.3%. Further, the growth in [7] was 50.8%; in [19], 47.9%; in [8] it was 79.5%; in assay [9] it was 63.4%; in assay [10] it was 54.1%; in assay [11], 82.1%. In addition, the growth was 58.5% in assay [12]; 60.3% in assay [13]; 41.9% in assay [14]; 31.3% in assay [15]; 76.7% in [16]; 50.4% in assay [17].

Regarding `COC(=O)N[C@H]1CCc2c(Br)c(OC)c(OC)c(OC)c2-c2ccc(SC)c(=O)cc21`, the growth was 3.15% (active) in [1]; -3.46% (active) in assay [2]; 14.8% in [3]; 35.9% in assay [4]; 24.7% in [5]; 33.1% in assay [6]. In addition, the growth in assay [7] was 9.6% (active); in assay [8], 1.22% (active); in assay [9] it was 7.33% (active); in assay [10], 50.5%; in assay [11] it was 17.1%; in assay [12], -55.7% (active). The growth in [13] is 17.5%; in [14], 12.8%; in assay [15], 3.67% (active); in [16], 17.2%; in assay [17], -4.65% (active).

As to `CC(C)=CCC[C@H](C(=O)O)[C@@H]1CC[C@]2(C)C3=C(CC[C@@]12C)[C@@]1(C)CC[C@H](O)C(C)(C)[C@@H]1CC3`, the growth is 91.8% in [18]; 88.8% in assay [2]; 96.4% in [3]; 96.8% in [4]; 103% in [5]; 96.7% in assay [6]. Also, the growth in assay [7] is 103%; in [19], 107%; in [8], 99.9%; in [9], 102%; in assay [10], 92.5%; in assay [11], 75.2%. Moreover, the growth was 103% in assay [12]; 105% in assay [13]; 88.9% in assay [14]; 78.5% in assay [15]; 100% in assay [16]; 99.7% in assay [17].

In the case of `Nc1nc([Se])c2ncn(C3OC(CO)C(O)C3O)c2n1` (stereo not given), the growth in [1] is 7.08% (active); in assay [2] it was 23.9%; in [3], 55.8%; in assay [4], 60.8%; in assay [5], 79.5%; in [6], 77.7%. Moreover, the growth was 104% in assay [19]; 75.4% in [8]; 41.5% in assay [9]; 93.5% in [10]; 69.7% in [11]; 74.3% in assay [12]. For the same compound, the growth in [13] is 82.1%; in assay [14], 42.9%; in assay [15] it was 28.1%; in [16] it was 88.7%; in assay [17] it was 82.5%.

For `CCN(CCO)C(Cc1ccccc1)c1ccccc1` (stereo not given), the growth in assay [18] was 116%; in assay [2] it was 98.9%; in assay [3], 109%; in assay [4], 93%; in assay [5] it was 102%; in assay [6], 110%. Also, the growth was 97.4% in assay [7]; 109% in [19]; 105% in assay [8]; 94.7% in assay [9]; 111% in assay [10]; 100% in assay [11]. The growth is 94.4% in assay [12]; 96.4% in assay [13]; 94% in assay [14]; 99.3% in assay [15]; 96.8% in assay [16]; 99.4% in [17].
